Experimental findings from PubChem BioAssay (Tox21) are described below.

Inconclusive results are not listed. Unmarked numbers belong to inactive results. The source made the active and inactive calls. Unless noted, calls come from the whole dose curve; as a rule, active = well fitted curve in the direction sought with a large enough effect in the repeat runs; inconclusive = weak or mixed curves; inactive = no such curve, though single readings can be large; an effect the other way counts as inactive or inconclusive.

Test [1] in a line: qHTS assay to identify small molecule antagonists of the estrogen related receptor (ERR) signaling pathway from Tox21 library - cell viability counter screen (AID 1224834). Note: nearly all actives have a fitted effect of over 30% in size. In short, it runs like this:
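After 17.5 h of compound exposure at 37 C, ERR cells are incubated with CellTiter-Fluor for 30 min and fluorescence intensity serves as the viability measure.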
In general terms: In qHTS, concentration-response curves come from the screen itself.

Test [2] has as its target Luciferin 4-monooxygenase (Photinus pyralis) (UniProt P08659). Briefly: qHTS assay to identify small molecule inhibitors of firefly luciferase (AID 1224835). Note: series mostly up to about 120 µM; nearly all actives have a fitted effect of over 25% in size. In short, it runs like this:
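Biochemical qHTS: compounds run as interplate titrations against purified firefly enzyme, with D-luciferin and ATP each at its KM concentration. Light output recorded by CCD imaging.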

The nature of test [3]: qHTS assay to identify small molecule antagonists of the constitutive androstane receptor (CAR) signaling pathway - cell viability counter screen (AID 1224837). Note: series mostly up to about 92 µM; nearly all actives have a fitted effect of over 45% in size. The method in brief:
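Counter screen run in HepG2-CYP2B6-hCAR cells: 4 hr settle, compound titration (15 concentrations) with 50 nM CITCO, 23 hr at 37 C/5% CO2, CellTiter-Fluor fluorescence.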

Test [4] is described as follows: qHTS assay to identify small molecule antagonists of the estrogen related receptor signaling pathway with the pleiotropic PPARgamma coactivator (PGC) from Tox21 10K library - cell viability counter screen (AID 1224840; active = well fitted cell-killing curve with a large enough effect in the repeat runs, not every such curve was filed as active; note: nearly all actives have a fitted effect of over 40% in size). In short, it runs like this: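 Following seeding of 2,000 PGC/ERR cells/well and 6 hours' incubation, test compounds were delivered in DMSO. The plates then sat 17.5 hours at 37 C before a fluorogenic live-cell protease reagent (CellTiter-Fluor) was read after 30 min.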

Test [5] is described as follows: qHTS assay to identify small molecule agonists of the constitutive androstane receptor (CAR) signaling pathway - cell viability counter screen (AID 1224836). Note: series mostly up to about 92 µM; nearly all actives have a fitted effect of over 45% in size. The method in brief: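 Compound titrations (15 concentrations) went onto HepG2-CYP2B6-hCAR cells 4 h after seeding, alongside PK11195 at a final 0.75 uM; a 23 h, 37 C/5% CO2 incubation preceded CellTiter-Fluor viability measurement.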

Test [6] can be described thus: qHTS assay to identify small molecule antagonists of the estrogen related receptor signaling pathway with the pleiotropic PPARgamma coactivator (PGC) from Tox21 10K library (AID 1224841; call rule not given here; note: series mostly up to about 92 µM; actives are mostly falling curves and most rising ones were filed inactive; nearly all actives have a fitted effect of over 50% in size). In short, it runs like this:
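qHTS antagonist format: PGC/ERR cells, 2k/well, compound in DMSO by pin transfer after 6 h attachment, 18 h treatment at 37 C, One-Glo luminescence read at 30 min.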

Test [7] can be described thus: qHTS assay to identify small molecule agonists of the estrogen related receptor signaling pathway with the pleiotropic PPARgamma coactivator (PGC) from Tox21 10K library (AID 1224842). Note: nearly all actives have a fitted effect of over 15% in size. Note: potency is the fitted concentration of half-maximal effect. The method in brief:
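PGC/ERR reporter cell line, 2,000 cells per well, incubated 6 h at 37 C before 23 nL compound in DMSO was added. After 18 h at 37 C, One-Glo luminescence read following 30 min at room temperature.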

Test [8] addresses Nuclear receptor subfamily 1 group I member 3 (Homo sapiens) (UniProt Q14994). Description: qHTS assay to identify small molecule antagonists of the constitutive androstane receptor (CAR) signaling pathway (AID 1224838).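 Note: HepG2 cells stably expressing hCAR with CYP2B6 luciferase reporter stimulated by CITCO; nearly all actives have a fitted effect of over 40% in size.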 In short, it runs like this:
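Cell line: HepG2 double-stable for hCAR and CYP2B6-2.2kb reporter. Agonist: CITCO, 50 nM final. Compounds: 15 concentrations, 24 h, 37 C. Detection: ONE-Glo luminescence.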

Test [9] has as its target Thyrotropin receptor (Homo sapiens) (UniProt P16473). Description: qHTS assay to identify small molecule agonists of the thyroid stimulating hormone receptor (TSHR) signaling pathway (AID 1224843; calls by dose curve; note: nearly all actives have a fitted effect of over 45% in size; note: potency is the fitted concentration of half-maximal effect). The method in brief: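 TSHR-HEK293 cells in agonist mode, 30 min room-temperature step, then cAMP measured by competitive HTRF (cAMP-d2 with anti-cAMP cryptate) after 1 h at room temperature. Tested at 15 concentrations in triplicate.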

Test [10] deals with Nuclear receptor subfamily 1 group I member 3 (Homo sapiens) (UniProt Q14994). Description: qHTS assay to identify small molecule agonists of the constitutive androstane receptor (CAR) signaling pathway (AID 1224839).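 For activation: HepG2 cells stably carrying human CAR and a CYP2B6 luciferase reporter; series mostly up to about 92 µM.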 Note: nearly all actives have a fitted effect of over 15% in size. Note: potency is the fitted concentration of half-maximal effect. In short, it runs like this: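 In this screen, CAR-driven CYP2B6 promoter activity is measured by luminescence in HepG2-CYP2B6-hCAR cells after 24 h with test compounds and 0.75 uM PK11195 (final concentration).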
% is set by controls: 0 for no effect and ±100 for the full control effect.

Luciferin 4-monooxygenase (Photinus pyralis), sequence (P08659 whole entry, looked up): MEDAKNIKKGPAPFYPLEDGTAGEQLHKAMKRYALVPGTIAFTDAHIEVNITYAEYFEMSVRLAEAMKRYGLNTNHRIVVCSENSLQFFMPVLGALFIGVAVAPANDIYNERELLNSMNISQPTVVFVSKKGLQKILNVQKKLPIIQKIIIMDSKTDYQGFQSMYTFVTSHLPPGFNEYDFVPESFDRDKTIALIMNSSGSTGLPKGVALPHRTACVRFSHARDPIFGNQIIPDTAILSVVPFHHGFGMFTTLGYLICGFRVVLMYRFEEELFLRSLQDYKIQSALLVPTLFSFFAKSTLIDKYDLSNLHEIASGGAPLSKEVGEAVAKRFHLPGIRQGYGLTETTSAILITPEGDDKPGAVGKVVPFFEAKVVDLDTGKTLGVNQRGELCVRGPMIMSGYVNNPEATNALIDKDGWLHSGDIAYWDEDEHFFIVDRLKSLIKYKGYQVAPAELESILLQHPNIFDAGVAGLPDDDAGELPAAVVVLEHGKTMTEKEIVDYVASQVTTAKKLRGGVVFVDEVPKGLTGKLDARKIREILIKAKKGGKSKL
Nuclear receptor subfamily 1 group I member 3 (Homo sapiens), sequence (Q14994 whole entry, looked up): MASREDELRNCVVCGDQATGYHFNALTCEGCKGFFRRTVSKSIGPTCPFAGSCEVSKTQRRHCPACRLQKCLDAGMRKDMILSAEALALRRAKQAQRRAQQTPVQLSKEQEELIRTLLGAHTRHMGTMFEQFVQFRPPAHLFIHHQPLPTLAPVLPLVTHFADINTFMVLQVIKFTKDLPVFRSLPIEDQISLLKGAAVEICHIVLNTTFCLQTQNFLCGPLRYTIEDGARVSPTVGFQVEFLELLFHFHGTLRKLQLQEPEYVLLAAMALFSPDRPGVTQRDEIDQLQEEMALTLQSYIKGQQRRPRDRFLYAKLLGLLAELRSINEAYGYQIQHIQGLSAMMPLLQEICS
Thyrotropin receptor (Homo sapiens), sequence (P16473 whole entry, looked up): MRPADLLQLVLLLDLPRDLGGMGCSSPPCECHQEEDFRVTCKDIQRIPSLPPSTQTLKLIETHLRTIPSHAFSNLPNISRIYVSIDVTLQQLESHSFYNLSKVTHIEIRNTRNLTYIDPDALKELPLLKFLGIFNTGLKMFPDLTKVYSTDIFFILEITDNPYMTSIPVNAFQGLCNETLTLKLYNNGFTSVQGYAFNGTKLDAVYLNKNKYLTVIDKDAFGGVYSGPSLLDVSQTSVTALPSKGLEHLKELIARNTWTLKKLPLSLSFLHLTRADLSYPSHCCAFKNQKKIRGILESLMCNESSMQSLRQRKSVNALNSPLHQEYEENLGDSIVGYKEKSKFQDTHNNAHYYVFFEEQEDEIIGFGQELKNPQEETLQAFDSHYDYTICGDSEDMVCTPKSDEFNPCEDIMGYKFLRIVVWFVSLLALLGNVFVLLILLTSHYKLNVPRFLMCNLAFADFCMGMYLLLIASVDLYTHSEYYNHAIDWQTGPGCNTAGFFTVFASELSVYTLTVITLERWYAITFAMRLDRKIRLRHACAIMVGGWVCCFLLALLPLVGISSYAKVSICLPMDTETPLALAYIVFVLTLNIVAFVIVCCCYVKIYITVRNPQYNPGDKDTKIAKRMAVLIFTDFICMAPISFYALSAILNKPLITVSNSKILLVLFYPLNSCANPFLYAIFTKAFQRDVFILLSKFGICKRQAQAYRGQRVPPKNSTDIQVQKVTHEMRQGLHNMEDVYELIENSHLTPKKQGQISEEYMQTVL

In the case of `C=CC1(C)OC(=O)N(c2cc(Cl)cc(Cl)c2)C1=O` (stereo not drawn), the Potency entry in test [1], in test [2], in [3] and in test [4] was “inactive” in each case.

With `C=CC(=O)OCCN(C)C`, the Potency entry in test [1], in [2], in [5], in test [4], in test [6] and in [7] was “inactive” in each case.

In the case of `O=[N+]([O-])CCO`, the Potency result in test [1], in test [2], in test [3], in test [8], in [4] and in test [6] was “inactive” in each case. The Potency entry in test [7] is “inactive”.

As for `CCOC(=O)NC(C)(C)Cc1ccc(Cl)cc1`, the Potency entry in [1], in [2], in test [5], in test [8], in [4] and in [9] was “inactive” in each case.

For the compound `CC(C)[N+](C)(CCC(C(N)=O)(c1ccccc1)c1ccccc1)C(C)C`, the Potency result in test [1], in [2], in [5], in [8], in test [6] and in test [7] was “inactive” throughout. In addition, in [9], the Potency result was “inactive”.

Regarding `N#CC(Br)(Br)C(N)=O`, the Potency entry in [1], in [2], in [3] and in test [4] was “inactive” each time.

As to `NC(=O)CS(=O)C(c1ccccc1)c1ccccc1` (stereo not drawn), the Potency result in test [1], in [2], in [3], in test [8], in test [10] and in test [4] was “inactive” throughout. The Potency entry in [6] and in [7] was “inactive” each time.

On to `CC(C)(C)NC[C@H](O)c1ccc(O)cc1Cl`, for which the Potency entry in test [1], in test [2], in test [5], in test [4], in test [6] and in test [7] was “inactive” in each case. Moreover, the Potency in test [9] is 0.0084 µM (active).

As for `C=C(C)[C@H]1CN[C@H](C(=O)O)[C@H]1CC(=O)O`, the Potency result in test [1], in test [2], in test [5], in [10] and in [9] was “inactive” each time.

In the case of `CCN1CCCC1CNC(=O)C(O)(c1ccccc1)c1ccccc1` (stereo not drawn), the Potency result in test [1], in [2], in test [5], in [10] and in test [9] was “inactive” in each case.

With `CCC(C(N)=O)N1CCCC1=O` (stereo not drawn), the Potency result in test [1], in [2], in [3], in test [10], in test [4] and in [9] was “inactive” throughout.

For `CN(C)CCN(C)C`, the Potency entry in test [1], in test [2], in test [5], in test [4], in test [6] and in test [7] was “inactive” each time. Moreover, the Potency entry in test [9] was “inactive”.

In the case of `O=P(O)(O)CN(CP(=O)(O)O)CP(=O)(O)O`, the Potency result in test [1], in test [2], in test [5], in [4] and in [9] was “inactive” each time.

`CCC(=O)c1ccc(Cl)cc1`: the Potency result in [1], in [2], in test [3], in test [10], in test [4] and in test [6] was “inactive” throughout. In addition, the Potency result in test [7] is “inactive”.

As for `ClCOCCl`, the Potency result in test [1], in [2], in [5], in test [4] and in test [9] was “inactive” throughout.

`COc1cccc([C@@]2(O)CCCC[C@@H]2CN(C)C)c1`: the Potency result in test [1], in test [2], in test [5], in [4], in test [6] and in test [7] was “inactive” each time.

`CCSC(=O)Cl`: the Potency result in [1], in test [2], in [3], in [8], in [10] and in test [6] was “inactive” in each case. The Potency entry in test [7] was “inactive”.

As for `COc1ccc2c(C(=O)c3ccc(Cl)cc3)c(C)n(CC(=O)O)c2c1`, the Potency result in test [1], in test [2], in test [3], in test [10] and in [4] was “inactive” in each case.

With `Brc1c(Br)c(Br)c(Br)c(Br)c1Br`, the viability change, negative = cytotoxic in [1] is 3.18% [at 8.39 µM]; in test [4] it was -4.4% [at 8.39 µM]. Moreover, the activity change, negative = inhibition in test [2] is -3.44% [at 10.5 µM]. The activity change, negative = cytotoxicity in test [3] is -3.15% [at 8.39 µM]. Besides, the activity, negative = inhibition in test [8] was -5.81% [at 8.39 µM]. Moreover, in [9], the activation is 1.42% [at 8.39 µM].

As to `CCN[C@H](C)Cc1cccc(C(F)(F)F)c1`, the Potency result in [1], in test [2], in test [3], in [10], in test [4] and in test [9] was “inactive” each time.

On to `ClCCCCl`, for which the Potency entry in [1], in test [2], in [5], in test [8], in [4] and in test [9] was “inactive” in each case.

As to `C/C=C/CC#N`, the Potency entry in test [1], in [2] and in test [3] was “inactive” throughout.

For `O=P(O)(O)c1ccccc1`, the Potency entry in [1], in test [2], in test [5], in test [10], in [4] and in [9] was “inactive” each time.

As to `CCOC(=O)CCl`, the Potency result in test [1], in test [2], in test [5], in test [10], in [4] and in test [9] was “inactive” in each case.

Turning to `CCCCCCC(=O)CCCCCC/C=C/C[C@@H](O)[C@H](O)[C@@](N)(CO)C(=O)O`, the viability change, negative = cytotoxic in test [1] was 6.53% [at 19 µM]. Moreover, in [2], the activity change, negative = inhibition was -3.87% [at 23.6 µM]. Further, the activity change, negative = cytotoxicity in [3] is -0.0318% [at 19 µM]. The activation in test [10] is -1.84% [at 19 µM]; in test [9], -1.25% [at 19 µM].

Consider `C[C@H](CN1CCOCC1)C(C(=O)N1CCCC1)(c1ccccc1)c1ccccc1`, for which the Potency result in [1], in test [2], in [5], in test [4] and in test [7] was “inactive” in each case.

On to `Cc1ccc(-c2nc3ccc(C)cn3c2CC(=O)N(C)C)cc1`, for which the Potency result in test [1], in test [5], in test [3], in test [6] and in test [9] was “inactive” each time. For the same compound, the Potency in [7] was 10.6 µM (active).

On to `O=C1CCCCC1Cl` (stereo not drawn), for which the Potency entry in test [1], in test [2], in [3] and in test [9] was “inactive” in each case.

Consider `CC[C@H](O)C(C[C@H](C)N(C)C)(c1ccccc1)c1ccccc1`, for which the Potency entry in test [2], in [5], in test [3], in test [8], in test [10] and in test [4] was “inactive” throughout. For the same compound, the Potency entry in test [9] is “inactive”.

As for `CON(C)C(=O)Nc1ccc(Br)cc1`, the Potency entry in test [2], in [5], in test [3], in test [8], in test [4] and in test [9] was “inactive” each time.

For the compound `COc1ccccc1OC`, the Potency entry in test [1], in [2], in test [8], in test [4], in test [6] and in test [7] was “inactive” throughout. In addition, the Potency result in [9] was “inactive”.

As to `Cn1c(N)nc2c3cccnc3ccc21`, the Potency result in [8] and in test [4] was “inactive” throughout. Moreover, the Potency in test [10] was 32.7 µM (active).

As for `CCOP(=O)(CN(CCO)CCO)OCC`, the Potency result in test [1], in test [2], in test [3], in test [4] and in [9] was “inactive” each time.
